Screening data as filed in PubChem.
D2 ag-1 = human D2 receptor agonism in beta-arrestin assay; P14416; DiscoveRx PathHunter D2 beta-arrestin, luminescence, 90 min; 100% = 57 uM dopamine signal; activation, % (test concentration not listed); actives 0.084% (n = 360,000); AID 624465; in the data active means activation above about 40%; inconclusive means between about 15% and that limit
Target sequence (P14416 whole entry, looked up): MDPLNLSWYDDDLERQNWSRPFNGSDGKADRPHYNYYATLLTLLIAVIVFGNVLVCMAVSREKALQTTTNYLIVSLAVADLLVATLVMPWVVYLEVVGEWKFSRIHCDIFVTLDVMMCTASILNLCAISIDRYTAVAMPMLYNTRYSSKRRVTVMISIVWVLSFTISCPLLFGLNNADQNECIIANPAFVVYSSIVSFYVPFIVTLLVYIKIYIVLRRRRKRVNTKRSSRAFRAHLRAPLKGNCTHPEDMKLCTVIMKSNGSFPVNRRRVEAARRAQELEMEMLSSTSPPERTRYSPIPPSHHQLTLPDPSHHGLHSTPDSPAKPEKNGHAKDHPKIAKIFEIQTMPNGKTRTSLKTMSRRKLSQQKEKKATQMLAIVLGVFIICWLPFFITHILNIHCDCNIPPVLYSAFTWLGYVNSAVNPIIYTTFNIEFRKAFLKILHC
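DiscoveRx PathHunter D2 beta-arrestin cells (2,100/well) attached overnight, then compound-stimulated 90 min at 37 C in HBSS/10 mM HEPES/0.1% Tween-20 buffer; beta-galactosidase complementation read by luminescence after 1 h at ambient temperature. Dopamine 57 uM final (EC100) as control.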
D2 PAM-1 = positive allosteric modulators of human D2 dopamine receptor; HEK293 T-REx D2, calcium flux, EC20 dopamine potentiation; P14416; potentiation, % at 10 µM; actives 0.34% (n = 340,000);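 active means potentiation over 3 SD above the plate norm, cut at about 30% in these data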; further: 0% is about no effect
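Tetracycline-induced Hek293 Trex D2 cells, force-coupled to calcium, loaded with no-wash calcium dye. Compound added with 180 s kinetic read for agonism, then EC20 dopamine and a further 180 s read for potentiation.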
D2 PAM-2 = positive allosteric modulators of human D2 dopamine receptor | P14416 | AID 624464 | potentiation, % (no concentration beside the values) | actives 0.23% (n = 360,000) | DiscoveRx D2 beta-arrestin cells, luminescence, 90 min; 100% = 57 uM dopamine signal; in the data active means potentiation above about 50%; inconclusive means mostly about 30% to 49%
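D2 cells co-treated with compound plus 50 nM dopamine (EC20) for 90 min at 37 deg C to detect potentiation. Beta-arrestin recruitment was read as enzyme-fragment luminescence after 1 h at ambient temperature. Full response was set by 57 uM dopamine.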
D2 antag = antagonizes the human D2 dopamine receptor | inhibition, % at 10 µM | actives 2% (n = 340,000) | P14416 | HEK293 TREx D2 cells, calcium flux, dopamine EC80; in the data active means inhibition above about 30%; inactive means below that, where a call was filed; further: 0% is about no effect
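Tetracycline-induced HEK293 TREx cells expressing D2 receptor forced-coupled to calcium signalling, loaded with no-wash calcium dye. Compounds added and calcium flux read 180 s, then dopamine added at EC80 and read a further 180 s.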
D2 ag-2 = agonists of human D2 dopamine receptor. HEK293 T-REx D2 cells, calcium flux agonist mode. activation, % at 2 µM. actives 0.53% (n = 340,000). AID 485358;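 active means activation over 3 SD above normal in the single-dose calcium agonist read, cut at about 30% in these data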; further: 0% is about no effect
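Tetracycline-induced HEK293 T-REx cells with force-coupled D2 receptor, plated overnight at 30 C, loaded with no-wash calcium dye. After a 10 s baseline, compound was pin-added and calcium flux read kinetically for 180 s; calcium rises flagged agonists.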
* marks the source's active call; other numbers are inactive results; ? = inconclusive; . = not tested or not shown. Most compounds without a hit are left out; they make up all but 2.4% or so of the library.

SMILES | D2 ag-1 | D2 PAM-1 | D2 PAM-2 | D2 antag | D2 ag-2
Cc1ccc(-n2c3c(cc(C(=O)Nc4cccc(C)n4)c2=O)C(=O)CCC3)cc1 | . | 1 | . | 15 | 0
CCC1ON(C(C)C)C2c3nc4ccccc4n3CC12 (configuration not stated) | -1 | 7 | -5 | 32* | 0
NC(=O)C1(N2CCCCC2)CCN(Cc2ccc(Br)cc2)CC1 | -2 | -25 | -18 | 37* | 0
Cc1noc(C)c1C(=O)OCC(=O)NC1CC1 | 0 | 6 | -4 | -4 | 0
COc1cc(C(C)=O)ccc1OCCCN1CCC(Cc2ccccc2)CC1 | -2 | 7 | -11 | 35* | -2
COc1ccc2c(c1OC)C(=O)N1c3ccccc3C(=O)N(c3ccc(F)cc3)C21 (configuration not stated) | -2 | . | 0 | 41* | 0
O=C(/C=C/c1ccco1)NCCc1ccccc1 | -3 | -6 | 0 | 32* | 0
Cc1nnc(Sc2nc3ccccc3o2)c2ccccc12 | -3 | 32* | -19 | -10 | 0
CCS(=O)(=O)c1ccc(NC(=O)c2ccccc2Cl)c(O)c1 | -5 | 14 | ? | -8 | 1
CC(NC(=O)CCC(=O)Nc1ccccc1O)c1ccccc1 (configuration not stated) | -3 | . | -12 | . | .
O=C(c1ccccc1Oc1nnnn1-c1ccccc1)N1CCOCC1 | -1 | . | 9 | 28 | 0
Cc1ccccc1NC(=O)Cc1nc(COC(=O)COc2ccccc2C(C)C)cs1 | -3 | 5 | -1 | 29 | 2
CCOc1ccc(NC(=O)c2ccc3c(c2)OCCO3)cc1S(=O)(=O)N(CC)CC | -2 | -9 | -8 | 32* | 0
CCOC(=O)Cc1nn(CC)c(=O)c2ccccc12 | -5 | 11 | -2 | -3 | 2
COc1ccc(/C=N/NC(=O)COc2ccc3ccccc3c2)c(C(=O)O)c1OC | -7 | 12 | -2 | 7 | 1
O=C(CSc1cccc(C(F)(F)F)c1)Nc1ccc(Cl)cc1Cl | 1 | -9 | 9 | 49* | 0
COc1ccccc1N1C(=O)C2C3C=CC(C3)C2C1=O (configuration not stated) | 0 | . | -9 | . | .
Cn1c(N)c(C(=O)COC(=O)/C=C/c2ccccc2Cl)c(=O)n(C)c1=O | 1 | -7 | 8 | 0 | 0
C=C(C)Cn1c(SCC(=O)O)nnc1-c1ccc(C(C)(C)C)cc1 | -2 | -4 | 8 | 30* | 0
Cc1ccc2sc(NC(=O)C3CC3)nc2c1C | -1 | 36* | -8 | 7 | 0
CC(C)CNc1oc(-c2ccco2)nc1C#N | -3 | 36* | -26 | 6 | -1
CC1(C)CC(N(Cc2cccs2)C(=O)c2ccco2)CCO1 (configuration not stated) | 0 | 33* | 8 | -7 | 1
CCN(CC)S(=O)(=O)c1cc(C(=O)OCC(=O)c2ccc3c(c2)NC(=O)CO3)ccc1F | 0 | -1 | 2 | 6 | -1
CC(=O)Nc1cccc(C(=O)/C=C/c2ccc(/C=C/C(=O)c3cccc(NC(C)=O)c3)cc2)c1 | . | -4 | . | 0 | 1
Cc1nc2c3cc(F)ccc3n(Cc3ccccc3F)c2s1 | 1 | 15 | -13 | 19 | 8
SMILES | D2 ag-1 | D2 PAM-1 | D2 PAM-2 | D2 antag | D2 ag-2
NC(=O)C[n+]1cccc(CNC(=O)c2ccc(OC(F)F)cc2)c1 | -4 | 1 | 1 | 32* | 2
CC(=O)NNC(=O)CN1C(=O)/C(=C/c2ccccc2)SC1=S | 7 | 0 | 0 | 74* | -4
CCN(c1ccccc1C(=O)O)S(=O)(=O)c1cccc2nsnc12 | -1 | 14 | 1 | 31* | -1
Cc1ccsc1/C=C(\C#N)C(=O)NCCCN1CCOCC1 | -3 | 5 | -14 | 2 | 0
CCOc1ccc(NS(=O)(=O)c2ccc(OCC(=O)N3CCCC3)cc2)cc1 | 2 | 11 | 3 | 51* | 0
CC1(c2ccc(Cl)cc2)NC(=O)N(CC(=O)NCc2ccc(F)cc2)C1=O (configuration not stated) | -4 | -9 | -7 | -3 | 0
Cc1ccc(C(=O)N/C(=C\c2sccc2C)C(=O)NCCCN2CCOCC2)cc1 | -3 | -9 | -11 | 31* | 0
Cc1cc(NC(=O)CSc2nnc(-c3ccccc3)o2)no1 | 1 | . | -3 | . | .
CCOc1ccc(S(=O)(=O)N2CCN(S(=O)(=O)c3ccc(C(C)=O)cc3)CC2)cc1 | -6 | 8 | -2 | 36* | 0
CNC(=S)N(CCc1ccc(OC)c(OC)c1)C1CC(=O)N(c2ccccc2)C1=O (configuration not stated) | -3 | 1 | -6 | -4 | 5
CC(CCc1ccccc1)NC(=O)COC(=O)c1ccc([N+](=O)[O-])cc1 (configuration not stated) | 0 | 38* | 5 | -12 | 0
COc1ccc(-c2noc(-c3ccc(Cl)cc3[N+](=O)[O-])n2)cc1OC | ? | 18 | 89* | 0 | -1
O=C(CN1C(=O)NC2(CCCCC2)C1=O)N1CCc2ccccc2C1 | 7 | 7 | -7 | -2 | 0
COCCn1c(Cc2ccccc2)nnc1SCC(=O)NC1CC1 | -6 | 12 | -4 | 32* | 2
Cc1cc(C)cc(NC(=O)C2CCN(c3cnccn3)CC2)c1 | -8 | -38 | -5 | 33* | -1
N#Cc1c(NC(=O)/C=C/c2ccco2)sc2c1CCCC2 | -5 | -22 | -34 | 57* | 0
CC(=O)Nc1ccc(NC(=O)C2CCN(c3c(NC(C)=O)c(C)nn3-c3ccccc3)CC2)cc1 | . | 2 | . | . | 0
O=C(c1ccc2nc[nH]c2c1)N1CCc2ccccc2C1 | -3 | -3 | -8 | 35* | -1
Cc1cccc(CN2CCN(C(c3ccccc3)c3ccc(Cl)cc3)CC2)c1 (configuration not stated) | -6 | -22 | -24 | 31* | -2
Cc1ccc(NC(=O)CN2CCN(c3ccccc3F)CC2)cc1F | . | -28 | . | . | -3
Cc1ccccc1NC(=O)c1ccc(NC(=O)c2ccco2)cc1 | 2 | -13 | -12 | 45* | 2
CC(=O)N1CCc2[nH]c3ccc(C)cc3c2C1 | -2 | 4 | -7 | 7 | 1
C=CCn1c(SCc2cc(=O)n3cc(C)ccc3n2)nnc1-c1ccc(F)cc1 | 3 | 1 | 1 | 10 | -1
COCCCNC(=O)C1CCN(C(=O)c2cc3sccc3n2Cc2ccc(F)cc2)CC1 | -3 | -5 | -8 | 10 | 0
CC(C)Cc1nc(N2CCC(C(N)=O)CC2)c2nnn(Cc3ccccc3)c2n1 | -3 | . | -10 | . | .
C=CCc1ccccc1OCC(O)CN1CCN(Cc2ccc3c(c2)OCO3)CC1 (configuration not stated) | 2 | -24 | -14 | 64* | 1
Cc1ccccc1-n1cc(CNCc2c(C(=O)N(C)C)nc3ccc(Cl)cn23)cn1 | -5 | -1 | -25 | 1 | 0
Cc1ccc(OCC(O)CN2CCN(Cc3ccc4c(c3)OCO4)CC2)cc1C (configuration not stated) | 0 | -29 | -22 | 22 | 0
